High-throughput results (PubChem BioAssay)
Hsp90 Hop PPI: qHTS Assay for Disrupters of an Hsp90 Co-Chaperone Interaction; AID 595, 2007; AlphaScreen TPR2A-His6 binding biotin-Hsp90 C-terminal peptide; Hsp90 C-terminal peptide / TPR2A (Hop) interaction, human; hit rate 0.44% among 71,000; Potency, µM (top dose mostly 57 µM), for the others: at the top dose activity change, negative = inhibition; active = well fitted curve in either direction with a large enough effect; inconclusive = small, poorly fitted or top-dose-only effect, or another doubt; note: % is set by controls: 0 for no effect and ±100 for the full control effect
CRE-bla Fsk: Cell signaling CRE-BLA (Fsk stim); hit rate 2.5% among 71,000; CHO CRE-bla reporter (cAMP response element driving beta-lactamase), forskolin EC10, beta-lactamase ratio; Potency, µM (highest dose often 38.2 µM), without a hit: at the top dose activity change, negative = inhibition, hits mostly activators; AID 662, 2007; active = well fitted activation curve with a large enough effect in the signal ratio, with a control signal flat, not every such curve was filed as active; inconclusive = small, poorly fitted or top-dose-only effect, or effect the other way, or a change in a side signal; the % refers to the signal ratio; note: % of control where 0% means no effect
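Reporter-gene assay: CHO cells with beta-lactamase behind cAMP responsive elements, co-treated with compound and EC10 NKH 477 for 3 hours at 37 degrees Celsius. Activity came from the 460/530 nm CCF4 emission ratio.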
ALOX15 inhib: qHTS Assay for Inhibitors of 15-hLO (15-human lipoxygenase); hit rate 1.4% among 74,000; Potency, µM (top dose mostly 57.1 µM), for inactives: at the top dose activity change, negative = inhibition, actives largely listed as inhibitors; Polyunsaturated fatty acid lipoxygenase ALOX15 (Homo sapiens), P16050; AID 887, 2007; purified 15hLO-1, xylenol orange hydroperoxide absorbance; note: % is set by controls: 0 for no effect and ±100 for the full control effect; nearly all actives have a fitted effect of over 55% in size
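Quantitative HTS in 25 mM Hepes pH 7.5 containing 0.01% Triton X-100: human 15hLO-1 at 40 nM, arachidonic acid at 50 uM, 6 min turnover. Product quantified via ferrous oxidation/xylenol orange, 573:405 nm absorbance ratio.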
Tau filament bind: qHTS Assay for Tau Filament Binding; Microtubule-associated protein tau (Homo sapiens), P10636; recombinant tau filaments, thioflavin S fluorescence, 15 h; filaments grown with octadecylsulfate alongside compound; Potency, µM (titrated, usually from 57.1 µM), for the others: at the top dose activity change, negative = inhibition; hit rate 2% among 71,000; AID 596, 2007;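 note: % is set by controls: 0 for no effect and ±100 for the full control effect; actives lower thioflavin S fluorescence by blocking filaments or displacing dye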
Target sequence (P10636 whole entry, looked up): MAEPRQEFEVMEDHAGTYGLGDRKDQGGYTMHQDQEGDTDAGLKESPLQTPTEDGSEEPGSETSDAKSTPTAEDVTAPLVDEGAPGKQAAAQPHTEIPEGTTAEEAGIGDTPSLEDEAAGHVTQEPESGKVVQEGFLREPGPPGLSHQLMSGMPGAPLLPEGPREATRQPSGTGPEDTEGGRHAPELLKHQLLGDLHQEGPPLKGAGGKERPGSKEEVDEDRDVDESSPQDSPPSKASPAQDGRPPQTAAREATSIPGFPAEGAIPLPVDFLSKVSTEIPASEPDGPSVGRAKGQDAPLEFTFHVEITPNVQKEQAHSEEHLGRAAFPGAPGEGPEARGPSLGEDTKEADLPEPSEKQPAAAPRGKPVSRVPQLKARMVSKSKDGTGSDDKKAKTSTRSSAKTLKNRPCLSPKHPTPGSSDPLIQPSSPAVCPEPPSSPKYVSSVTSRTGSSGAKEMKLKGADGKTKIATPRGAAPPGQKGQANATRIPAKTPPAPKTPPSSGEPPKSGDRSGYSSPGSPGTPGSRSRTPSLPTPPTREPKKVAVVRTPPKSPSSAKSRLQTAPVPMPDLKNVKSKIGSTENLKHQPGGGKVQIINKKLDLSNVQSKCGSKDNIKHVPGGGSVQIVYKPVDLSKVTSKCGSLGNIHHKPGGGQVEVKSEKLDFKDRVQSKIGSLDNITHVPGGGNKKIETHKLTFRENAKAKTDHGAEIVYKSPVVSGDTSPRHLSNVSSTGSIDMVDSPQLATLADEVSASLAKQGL
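Quantitative HTS: thioflavine S signal from ODS-induced tau filaments, excited at 450 nm, emission 510 nm. Conditions: 1 uM tau, 30 uM ODS, 15 h at 37 C, pH 7.4.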
IkB signaling: IkB Signaling; ABC-DLBCL IkBa-CBG/CBR dual luciferase ratio, 4 h; response scale: scaled: untreated 0%, proteasome inhibitor 100%; Potency, µM (highest dose often 57.1 µM), without a hit: at the top dose IkBa stabilization activation; hit rate 0.04% among 110,000; AID 445, 2006; active = well fitted curve in the direction sought with a large enough effect in the signal ratio, not every such curve was filed as active; inconclusive = small, poorly fitted or top-dose-only effect, or a change in a side signal; the % refers to the signal ratio;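 note: the direction sought is a rising ratio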
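Curves were fitted separately to fusion (green), unfused (red) and ratio luminescence, then classed by r2, magnitude and activity. Cells: OCI-Ly3, 4 h compound plus doxycycline at 37C; 10 uM MG-132 defined full response.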
Numbers without * were called inactive; [ ] = another dose, or the depositor's remark. In the library only some 3.6% were active in any assay of this set; here they are far more common. Unless noted, calls come from the whole dose curve; as a rule, active = well fitted curve in the direction sought with a large enough effect; inconclusive = small, poorly fitted or top-dose-only effect, or another doubt; inactive = no such curve, though single readings can be large; an effect the other way counts as inactive or inconclusive. Potency is the fitted concentration of half-maximal effect.

Results for CCC(C)Sc1oc(-c2ccco2)nc1S(=O)(=O)c1ccc(Cl)cc1 (stereo unspecified) ?
IkB signaling: 0%

What do the screens show for `O=C(O)c1cn[nH]c1-n1cnnn1`?
Hsp90 Hop PPI: 25µM*; CRE-bla Fsk: -2%; ALOX15 inhib: -2%; Tau filament bind: 1%; IkB signaling: 0%

What do the screens show for `CCCc1cc(C(N)=O)c(NC(=O)c2cc(C)on2)s1`?
Hsp90 Hop PPI: -6%; CRE-bla Fsk: 4%; ALOX15 inhib: inconclusive; Tau filament bind: 32µM*; IkB signaling: -3%

What do the screens show for `CCOC(=O)C(C)Oc1cccc2c(=O)n(CC(=O)Nc3ccc4c(c3)OCCO4)ccc12` (stereo unspecified)?
Hsp90 Hop PPI: -3%; CRE-bla Fsk: 10µM*; ALOX15 inhib: 8%; Tau filament bind: 19%; IkB signaling: -2%

Results for S=C(c1ccc(-c2ccccc2Cl)o1)N1CCOCC1 ?
Hsp90 Hop PPI: -29%; CRE-bla Fsk: 28%; ALOX15 inhib: inconclusive; Tau filament bind: 16µM*; IkB signaling: -4%

Results for CCNc1ncc2nc(CCc3ccccc3)c(=O)n(CCOC)c2n1 ?
Hsp90 Hop PPI: 2%; CRE-bla Fsk: inconclusive; ALOX15 inhib: -3%; Tau filament bind: 92%; IkB signaling: -2%[11.4 µM]

What do the screens show for `C=Cc1ccc(Cn2c(C(=O)O)c(CNC3CCCCC3)c3ccc(OC)cc32)cc1`?
IkB signaling: 0%

Results for Cc1nc2cnc(Oc3ccccc3)nc2n(-c2ccccc2)c1=O ?
Hsp90 Hop PPI: -6%; CRE-bla Fsk: inconclusive; ALOX15 inhib: 4%; Tau filament bind: -2%; IkB signaling: 0%[11.4 µM]

What do the screens show for `S=C(c1ccc(N2CCOCC2)cc1)N1CCOCC1`?
Hsp90 Hop PPI: -2%; CRE-bla Fsk: 3%; ALOX15 inhib: inconclusive; Tau filament bind: 6%; IkB signaling: 0%

How did CCOC(=O)c1c(-c2ccccc2)csc1NC(=O)c1nn(CC)cc1Br do in these assays?
Hsp90 Hop PPI: inconclusive; CRE-bla Fsk: 2.5µM*; ALOX15 inhib: -6%; Tau filament bind: 45%; IkB signaling: inconclusive

How did c1nc(N2CCNCC2)c2cc(-c3ccc4c(c3)OCO4)ccc2n1 do in these assays?
Hsp90 Hop PPI: -4%; CRE-bla Fsk: inconclusive; ALOX15 inhib: 3%; Tau filament bind: -5%; IkB signaling: -4%[11.4 µM]

What do the screens show for `O=C(c1cccn1-c1nnc(N2CCCC2)s1)N1CCN(c2ccc(Cl)cc2)CC1`?
IkB signaling: -2%

What do the screens show for `CN(C)C(=O)c1ccc(-c2nc(Nc3ccncc3)c3ccccc3n2)cc1`?
Hsp90 Hop PPI: -4%; CRE-bla Fsk: 13µM*; ALOX15 inhib: -15%; Tau filament bind: -1%; IkB signaling: -9%[11.4 µM]

What do the screens show for `S=C([S-])NCCNC(=S)[S-].[Zn+2]`?
Hsp90 Hop PPI: 16µM*; CRE-bla Fsk: -21%; ALOX15 inhib: 13µM*; Tau filament bind: 15%; IkB signaling: 2%

What do the screens show for `COc1cccc(NC(=O)CCSc2nnc3scc(-c4ccccc4)n23)c1`?
Hsp90 Hop PPI: -1%; CRE-bla Fsk: 0.4µM*; ALOX15 inhib: -9%; Tau filament bind: 3%; IkB signaling: inconclusive

What do the screens show for `Cc1cc(=O)n2nc(-c3ccccc3)sc2n1`?
Hsp90 Hop PPI: 1%; CRE-bla Fsk: 11%; ALOX15 inhib: 4%; Tau filament bind: 4%; IkB signaling: inconclusive

What do the screens show for `CC(Oc1ccccc1)C(=O)Nc1cccc(-c2cn3cccnc3n2)c1` (stereo unspecified)?
IkB signaling: -2%

What do the screens show for `Cc1cc2ccccc2n1CCNC(=O)c1ccccc1`?
Hsp90 Hop PPI: -11%; CRE-bla Fsk: -11%; ALOX15 inhib: -18%; Tau filament bind: 41%; IkB signaling: 1%

What do the screens show for `O=c1c(-c2ccc(F)c(F)c2)nc2cncnc2n1Cc1ccccc1Cl`?
Hsp90 Hop PPI: -12%; CRE-bla Fsk: inconclusive; ALOX15 inhib: 1%; Tau filament bind: 7.9µM*; IkB signaling: 2%[11.4 µM]

Results for O.O.O.O.O.O.O.O=S(=O)([O-])[O-].[Co+2] ?
Hsp90 Hop PPI: inconclusive; CRE-bla Fsk: -8%; ALOX15 inhib: -10%; Tau filament bind: 3.2µM*; IkB signaling: 1%

Results for COc1cccc(NC(=O)CSC2=Nc3ccccc3C3=NC(CC(=O)NCCc4ccccc4)C(=O)N23)c1 (stereo unspecified) ?
IkB signaling: 0%

Results for CN(C)/C=C1\C(=O)c2ccc(N(C)C)nc2CC1c1ccccc1 (stereo unspecified) ?
Hsp90 Hop PPI: 11%; CRE-bla Fsk: inconclusive; ALOX15 inhib: 5µM*; Tau filament bind: 162%; IkB signaling: inconclusive

How did COc1cccc(-n2cc(C(=O)OCc3ccc(Cl)cc3)c3ccccc3c2=O)c1 do in these assays?
IkB signaling: -1%

Results for COc1ccc(OC)c(NC(=O)c2ccc3c(c2)c(C)c(C)n3Cc2ccc(F)cc2)c1 ?
IkB signaling: -1%

How did COc1ccc(Nc2nc3ccccc3nc2C)cc1 do in these assays?
Hsp90 Hop PPI: 4%; CRE-bla Fsk: inconclusive; ALOX15 inhib: -14%; Tau filament bind: 20µM*; IkB signaling: -3%

Results for CCN1C(=O)[C@H]2[C@H]3[C@H](O)[C@H](O)C/C(=N/OCC(C)C)[C@H]3CC[C@@H]2C1=O ?
ALOX15 inhib: 1%[11.4 µM]

How did COc1ccc(OC)c(Nc2cc(C(=O)NCCCN3CCOCC3)c3ccccc3n2)c1 do in these assays?
Hsp90 Hop PPI: -13%; CRE-bla Fsk: 1%; ALOX15 inhib: inconclusive; Tau filament bind: 10µM*; IkB signaling: 2%

How did O=c1c(-c2ccccc2)nc2cnc(N3CCNCC3)nc2n1Cc1ccc(F)cc1 do in these assays?
Hsp90 Hop PPI: -1%; CRE-bla Fsk: inconclusive; ALOX15 inhib: -4%; Tau filament bind: 47%; IkB signaling: -4%[11.4 µM]

How did CC1=C(C(=O)Nc2cccc(Cl)c2)C2(CCCCCC2)OC1=O do in these assays?
IkB signaling: 1%

What do the screens show for `NC(=O)N[C@H]1NC(=O)NC1=O`?
Hsp90 Hop PPI: 2%[26 µM]; CRE-bla Fsk: 1%[17.1 µM]; ALOX15 inhib: 13%[25.6 µM]; Tau filament bind: -4%[25.6 µM]; IkB signaling: -1%[25.6 µM]

What do the screens show for `CC(=O)NC(c1ccco1)c1ccc2cccnc2c1O` (stereo unspecified)?
Hsp90 Hop PPI: 7.9µM*; CRE-bla Fsk: -3%; ALOX15 inhib: 3%; Tau filament bind: -13%; IkB signaling: inconclusive

What do the screens show for `CCCCNC(=O)C(c1ccc(OCC(=O)OC)c(C(=O)OC)c1)N(Cc1ccccn1)C(=O)CCCCCN1C(=O)NC(c2ccc(-c3ccccc3)cc2)C(C(=O)OCc2ccccc2)=C1C` (stereo unspecified)?
Hsp90 Hop PPI: -11%; CRE-bla Fsk: inconclusive; ALOX15 inhib: -9%; Tau filament bind: 77%

What do the screens show for `S=C(c1ccc(N2CCCC2)cc1)N1CCCCC1`?
Hsp90 Hop PPI: -22%; CRE-bla Fsk: 5%; ALOX15 inhib: inconclusive; Tau filament bind: 32µM*; IkB signaling: 7%
